Data from PubChem BioAssay (NCATS).
Inconclusive results are not listed. Activity calls are given as the source filed them. Unless noted, calls come from the whole dose curve; as a rule, active = well fitted curve in the direction sought with a large enough effect; inconclusive = small, poorly fitted or top-dose-only effect, or another doubt; inactive = no such curve, though single readings can be large; an effect the other way counts as inactive or inconclusive.

Assays:
[1] = biological target: Estrogen receptor (Homo sapiens) (UniProt P03372); experiment: qHTS assay for small molecule antagonists of estrogen receptor alpha signaling (AID 588513; active = well fitted curve in the direction sought with a large enough effect in the signal ratio, with a control signal flat, not every such curve was filed as active; the % refers to the signal ratio; note: % is set by controls: 0 for no effect and ±100 for the full control effect)
How it was run: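 Antagonist mode: inhibition of 0.5 nM 17-beta-estradiol-driven beta-lactamase reporter in HEK 293 ER-alpha-UAS-bla cells, 18 h at 37C, CCF4 readout after 2 h at RT. Normalised to estradiol and DMSO; titration fitted to Hill.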

[2] = biological target: Estrogen receptor (Homo sapiens) (UniProt P03372); experiment: qHTS assay for small molecule agonists of estrogen receptor alpha signaling (AID 588514; calls by dose curve;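 note: 0% = vehicle only and 100% = reference agonist; nearly all actives have a fitted effect of over 70% in size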)
How it was run: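 ER-alpha-UAS-bla GripTite HEK 293 cells in medium with 2% charcoal/dextran-treated FBS were treated with compound titrations at 37 C for 18 hrs; beta-lactamase reporter read by CCF4 fluorescence after 2 hrs at RT.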

[3] = qHTS assay for small molecule antagonists of peroxisome proliferator-activated receptor delta signaling (AID 588535); settings: HEK293T PPARd-UAS-bla, beta-lactamase FRET ratio, 18 h; 460 nm channel;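 note: cells co-treated with a PPAR-delta agonist as stimulator during compound exposure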
How it was run: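 GeneBLAzer PPAR-delta-UAS-bla HEK293T cells in medium with 2% charcoal/dextran FBS were preincubated 5 hrs at 37 C, then given compounds, incubated 18 hrs at 37 C, and read by CCF4 beta-lactamase fluorescence; IC50 from Hill fits.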

[4] = biological target: Peroxisome proliferator-activated receptor gamma (Homo sapiens) (UniProt P37231); experiment: qHTS assay for small molecule agonists of peroxisome proliferator-activated receptor gamma signaling (AID 588536; active = well fitted curve in the direction sought with a large enough effect in the signal ratio, with a control signal flat, not every such curve was filed as active; the % refers to the signal ratio;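 note: 0% = DMSO basal wells and 100% = rosiglitazone at 2 µM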)
How it was run: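 HEK293 UAS-bla reporter line, 1% charcoal/dextran FBS; titration, 16 h, 37 C; CCF4 loading 2 h RT; fluorescence 460/530 nm. Normalized to rosiglitazone 2 uM = 100%, DMSO = 0%.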

[5] = biological target: Vitamin D3 receptor (Homo sapiens) (UniProt P11473); experiment: qHTS assay for small molecule agonists of vitamin D receptor signaling (AID 588543; calls by dose curve;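 note: 0% = DMSO basal and 100% = reference agonist control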)
How it was run: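 Agonist-mode beta-lactamase reporter: HEK293T VDR-UAS-bla cells in charcoal-stripped 2% FBS, compound series 16 h 37 C, CCF4 2 h RT. EC50 from Hill fit, scaled against DMSO and 50 nM calcitriol control.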

[6] = biological target: Thyroid hormone receptor beta (Homo sapiens) (UniProt P10828); experiment: qHTS assay for small molecule agonists of thyroid hormone receptor beta signaling (AID 588545; calls by dose curve;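 note: 0% = DMSO only and 100% = 10 nM T3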)
How it was run: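 Beta-lactamase reporter activity under TR response element control is measured in HEK 293 cells after 18 hrs compound exposure. Signal is ratiometric CCF4 fluorescence, 460/530 nm.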

[7] = qHTS assay for small molecule antagonists of retinoid X receptor alpha signaling (AID 588546; active = well fitted inhibition curve with a large enough effect in the signal ratio, with a control signal flat, not every such curve was filed as active; the % refers to the signal ratio;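 note: cells stimulated with 9-cis-retinoic acid as agonist; % is set by controls: 0 for no effect and ±100 for the full control effect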); settings: HEK293T RXRa-UAS-bla, beta-lactamase ratio, antagonist mode; measured here: W530 green channel, cytotoxicity proxy
How it was run: (§1)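 Beta-lactamase reporter inhibition, read as CCF4 fluorescence ratio (ex 405, em 460/530 nm) after 2 h at RT. HEK293T UAS-bla cells, 2500/well, were stimulated with 9-cis-RA at 500 or 100 nM final alongside test compound for 18 h at 37 C.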

[8] = biological target: Retinoic acid receptor RXR-alpha (Homo sapiens) (UniProt P19793); experiment: as above; settings: HEK293T RXRa-UAS-bla, beta-lactamase ratio, antagonist mode
How it was run: as §1

[9] = biological target: Thyroid hormone receptor beta (Homo sapiens) (UniProt P10828); experiment: qHTS assay for small molecule antagonists of thyroid hormone receptor beta signaling (AID 588547; active = well fitted inhibition curve with a large enough effect in the signal ratio, with a control signal flat, not every such curve was filed as active; the % refers to the signal ratio;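 note: cells stimulated with 0.4 nM T3 agonist during compound exposure; series mostly up to about 77 µM; % is set by controls: 0 for no effect and ±100 for the full control effect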); settings: TR-UAS-bla HEK293, beta-lactamase ratio, antagonist mode, 18 h
How it was run: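 TR-UAS-bla GripTite HEK293 cells in 2% charcoal/dextran FBS medium were preincubated 4 h at 37 C, given compound (0.59 nM to 92 uM) plus 0.4 nM T3 (final) for 18 h, then CCF4 for 2 h at RT; Hill fit gave IC50.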

[10] = qHTS assay for small molecule activators of the nuclear factor-kappa B (NF-kB) signaling pathway (AID 651749; active = well fitted activation curve with a large enough effect in the signal ratio; the % refers to the signal ratio; note: series mostly up to about 77 µM; % of control where 0% means no effect); settings: NF-kB-bla ME-180 cells, beta-lactamase FRET ratio, 16 h; activation: stronger effect = higher value
How it was run: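 ME-180 cells stably carrying a beta-lactamase reporter under an NF-kB response element were exposed to compound or DMSO vehicle for 16 hr at 37C, 5% CO2. Pathway activation was read by FRET, since reporter expression disrupts FRET.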

[11] = qHTS assay for environmental chemicals that activate the Aryl hydrocarbon Receptor (AhR) signaling pathway (AID 651777); settings: 1A2-DRE human hepatoma cells, luciferase, 24 h; activation: stronger effect = higher value; note: % of control where 0% means no effect; nearly all actives have a fitted effect of over 15% in size
How it was run: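 Concentration–response screening used 1,200 1A2-DRE cells per well, 24 hr compound exposure (37 C, 5% CO2), and One-Glo luminescence as the AhR-driven CYP1A2 reporter signal.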

[12] = biological target: Peroxisome proliferator-activated receptor alpha (Homo sapiens) (UniProt Q07869); experiment: qHTS assay for small molecule agonists of the peroxisome proliferator-activated receptor alpha (PPARalpha) signaling pathway (AID 651778); settings: PathHunter PPARalpha complementation, chemiluminescence, 6 h; max response: stronger effect = higher value; note: % of control where 0% means no effect
How it was run: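 Cells plated at 2,000/well and held overnight at 37 C, 5% CO2, then compound added by pin tool for 6 hr; after PathHunter detection reagent and 60 min at room temperature, chemiluminescence from enzyme complementation was read.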

[13] = qHTS assay for small molecule agonists of the antioxidant response element (ARE) signaling pathway measured by Nrf2-dependant transcriptional activity (AID 720636; active = well fitted curve in the direction sought with a large enough effect in the repeat runs; an effect the other way counts as inactive or inconclusive;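 note: HepG2 cells with an ARE-driven luciferase reporter; % of control where 0% means no effect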)
How it was run: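 Attachment 6 hr at 37 C, then compound versus DMSO vehicle for 16 hr in ARE-luc HepG2 cells (1% dialyzed FBS); luminescence recorded 30 min after ONE-Glo addition at room temperature.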

[14] = qHTS assay for small molecule agonists of the antioxidant response element (ARE) signaling pathway measured by Nrf2-dependant transcriptional activity - cell viability counter screen (AID 720653; active = well fitted curve in the direction sought with a large enough effect in the repeat runs; an effect the other way counts as inactive or inconclusive; note: % is set by controls: 0 for no effect and ±100 for the full control effect); settings: ARE-bla HepG2 viability, CellTiter-Glo ATP luminescence, 16 h; max response: stronger effect = lower value
How it was run: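 ARE-bla HepG2 cells (2,000/well) rested 5 hrs at 37C/5% CO2, then exposed to compounds in DMSO for 16 hrs. Viability was read in the same wells as intracellular ATP by luminescence, 30 min at room temperature after reagent addition.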

[15] = qHTS assay for cell viability of HEK293 cells (AID 743288); settings: ATP luminescence (CellTiter-Glo), 18 h; max response: stronger effect = lower value; note: % is set by controls: 0 for no effect and ±100 for the full control effect; nearly all actives have a fitted effect of over 50% in size
How it was run: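 Total intracellular ATP, measured with a luciferase-coupled reagent, indicates the number of viable HEK293 cells. Exposure to test chemicals lasts 18 h at 37 C in 1,536-well format at 2,000 cells/well.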

[16] = qHTS assay for cell viability of the p53RE-bla HCT-116 cell line (AID 743292); note: % is set by controls: 0 for no effect and ±100 for the full control effect; nearly all actives have a fitted effect of over 55% in size
How it was run: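 Compound-exposed HCT-116 (p53RE-bla) cells, 4,000 per well, were kept 16 h at 37 C following a 5 h preincubation. Cell number was estimated from total ATP by CellTiter-Glo luminescence read after 30 min at room temperature.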

[17] = biological target: Nuclear receptor subfamily 1 group I member 2 (Rattus norvegicus) (UniProt Q9R1A7); experiment: qHTS assay for small molecule activators of the rat pregnane X receptor (rPXR) signaling pathway (AID 651751; call rule not given here; note: 0% is about no effect); settings: rPXR reporter cells, luciferase (One-Glo), 24 h
[18] = qHTS assay for small molecule activators of the human pregnane X receptor (PXR) signaling pathway (AID 720659; call rule not given here; note: 0% is about no effect)
[19] = qHTS assay for small molecule agonists of retinoid X receptor alpha signaling (AID 588544; calls by dose curve;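 for activation: 0% = DMSO basal wells and 100% = reference agonist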); settings: HEK293T RXRa-UAS-bla, beta-lactamase reporter, 18 h; 530 nm emission
[20] = biological target: Retinoic acid receptor RXR-alpha (Homo sapiens) (UniProt P19793); experiment: as above

Sequence of Vitamin D3 receptor (Homo sapiens) (P11473 whole entry, looked up): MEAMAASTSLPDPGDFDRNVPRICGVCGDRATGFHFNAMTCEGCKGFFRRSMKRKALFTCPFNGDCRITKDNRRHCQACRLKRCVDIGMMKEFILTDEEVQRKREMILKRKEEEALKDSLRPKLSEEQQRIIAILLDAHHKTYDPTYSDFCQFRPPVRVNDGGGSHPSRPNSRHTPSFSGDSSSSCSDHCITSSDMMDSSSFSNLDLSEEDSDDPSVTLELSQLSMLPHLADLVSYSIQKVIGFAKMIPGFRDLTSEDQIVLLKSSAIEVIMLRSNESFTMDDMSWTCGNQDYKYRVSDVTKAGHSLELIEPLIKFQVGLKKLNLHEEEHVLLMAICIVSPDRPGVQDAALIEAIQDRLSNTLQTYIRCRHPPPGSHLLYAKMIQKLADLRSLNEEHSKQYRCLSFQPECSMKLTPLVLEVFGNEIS
Sequence of Retinoic acid receptor RXR-alpha (Homo sapiens) (P19793 whole entry, looked up): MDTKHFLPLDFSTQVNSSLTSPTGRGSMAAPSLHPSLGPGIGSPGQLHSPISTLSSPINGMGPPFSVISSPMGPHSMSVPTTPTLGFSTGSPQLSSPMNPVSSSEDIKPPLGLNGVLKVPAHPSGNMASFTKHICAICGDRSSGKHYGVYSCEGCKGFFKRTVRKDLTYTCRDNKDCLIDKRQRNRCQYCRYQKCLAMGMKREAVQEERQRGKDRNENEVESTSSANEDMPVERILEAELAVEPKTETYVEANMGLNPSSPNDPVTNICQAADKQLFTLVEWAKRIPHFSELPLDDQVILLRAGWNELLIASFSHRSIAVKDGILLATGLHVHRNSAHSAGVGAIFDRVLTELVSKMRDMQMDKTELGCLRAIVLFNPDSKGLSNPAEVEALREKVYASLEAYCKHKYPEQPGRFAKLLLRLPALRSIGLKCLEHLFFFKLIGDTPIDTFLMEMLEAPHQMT
Sequence of Estrogen receptor (Homo sapiens) (P03372 whole entry, looked up): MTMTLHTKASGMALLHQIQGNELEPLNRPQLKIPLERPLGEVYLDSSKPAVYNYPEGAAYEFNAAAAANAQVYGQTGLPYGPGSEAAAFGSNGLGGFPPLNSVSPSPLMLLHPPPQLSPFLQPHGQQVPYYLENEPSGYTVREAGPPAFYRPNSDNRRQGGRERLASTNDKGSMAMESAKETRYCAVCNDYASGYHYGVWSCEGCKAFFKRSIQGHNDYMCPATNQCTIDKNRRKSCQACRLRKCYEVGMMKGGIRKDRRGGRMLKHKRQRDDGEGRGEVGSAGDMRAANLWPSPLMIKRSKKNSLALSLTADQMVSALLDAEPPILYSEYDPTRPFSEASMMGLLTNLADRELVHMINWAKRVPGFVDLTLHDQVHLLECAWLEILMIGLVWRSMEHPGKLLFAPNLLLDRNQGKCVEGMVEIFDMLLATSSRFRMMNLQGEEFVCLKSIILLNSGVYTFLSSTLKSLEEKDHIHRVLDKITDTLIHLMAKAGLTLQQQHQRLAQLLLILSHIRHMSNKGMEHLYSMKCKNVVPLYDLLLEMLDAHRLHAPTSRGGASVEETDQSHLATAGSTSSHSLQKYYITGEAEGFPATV
Sequence of Thyroid hormone receptor beta (Homo sapiens) (P10828 whole entry, looked up): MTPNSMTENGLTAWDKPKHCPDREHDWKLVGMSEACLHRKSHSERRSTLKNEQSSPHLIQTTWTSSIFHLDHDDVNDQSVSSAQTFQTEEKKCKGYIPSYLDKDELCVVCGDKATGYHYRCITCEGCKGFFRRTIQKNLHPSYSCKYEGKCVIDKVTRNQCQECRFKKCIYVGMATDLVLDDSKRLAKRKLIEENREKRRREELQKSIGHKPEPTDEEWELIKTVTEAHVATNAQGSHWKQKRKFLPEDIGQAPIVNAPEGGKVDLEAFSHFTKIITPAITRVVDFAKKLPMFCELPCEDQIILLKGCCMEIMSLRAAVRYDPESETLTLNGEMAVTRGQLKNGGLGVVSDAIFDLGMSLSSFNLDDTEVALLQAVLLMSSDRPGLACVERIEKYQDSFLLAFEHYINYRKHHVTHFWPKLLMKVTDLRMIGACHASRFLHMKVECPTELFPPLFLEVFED
Sequence of Nuclear receptor subfamily 1 group I member 2 (Rattus norvegicus) (Q9R1A7 whole entry, looked up): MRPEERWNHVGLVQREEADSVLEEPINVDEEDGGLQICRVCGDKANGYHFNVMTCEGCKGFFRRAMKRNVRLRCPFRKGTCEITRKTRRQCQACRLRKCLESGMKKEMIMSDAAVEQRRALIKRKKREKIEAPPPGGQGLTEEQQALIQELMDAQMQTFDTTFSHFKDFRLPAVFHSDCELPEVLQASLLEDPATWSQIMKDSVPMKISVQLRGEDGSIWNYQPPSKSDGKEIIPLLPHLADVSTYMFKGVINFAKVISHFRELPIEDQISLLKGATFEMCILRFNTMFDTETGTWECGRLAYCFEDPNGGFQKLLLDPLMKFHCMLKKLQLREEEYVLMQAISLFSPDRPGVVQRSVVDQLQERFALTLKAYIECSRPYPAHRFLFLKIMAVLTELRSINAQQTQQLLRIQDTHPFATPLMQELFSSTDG
Sequence of Peroxisome proliferator-activated receptor alpha (Homo sapiens) (Q07869 whole entry, looked up): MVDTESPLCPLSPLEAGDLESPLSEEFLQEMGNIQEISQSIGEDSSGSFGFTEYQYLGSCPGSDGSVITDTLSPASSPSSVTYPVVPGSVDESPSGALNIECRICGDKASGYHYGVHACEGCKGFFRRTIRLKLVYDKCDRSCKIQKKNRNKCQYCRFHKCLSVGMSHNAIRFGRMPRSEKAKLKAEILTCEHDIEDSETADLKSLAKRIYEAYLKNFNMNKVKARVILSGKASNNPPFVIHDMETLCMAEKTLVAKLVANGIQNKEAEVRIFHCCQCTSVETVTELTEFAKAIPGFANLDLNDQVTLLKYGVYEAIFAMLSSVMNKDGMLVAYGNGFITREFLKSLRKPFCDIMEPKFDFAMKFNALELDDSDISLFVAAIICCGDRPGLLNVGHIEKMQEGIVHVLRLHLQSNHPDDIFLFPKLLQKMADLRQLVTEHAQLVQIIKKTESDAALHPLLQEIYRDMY
Sequence of Peroxisome proliferator-activated receptor gamma (Homo sapiens) (P37231 whole entry, looked up): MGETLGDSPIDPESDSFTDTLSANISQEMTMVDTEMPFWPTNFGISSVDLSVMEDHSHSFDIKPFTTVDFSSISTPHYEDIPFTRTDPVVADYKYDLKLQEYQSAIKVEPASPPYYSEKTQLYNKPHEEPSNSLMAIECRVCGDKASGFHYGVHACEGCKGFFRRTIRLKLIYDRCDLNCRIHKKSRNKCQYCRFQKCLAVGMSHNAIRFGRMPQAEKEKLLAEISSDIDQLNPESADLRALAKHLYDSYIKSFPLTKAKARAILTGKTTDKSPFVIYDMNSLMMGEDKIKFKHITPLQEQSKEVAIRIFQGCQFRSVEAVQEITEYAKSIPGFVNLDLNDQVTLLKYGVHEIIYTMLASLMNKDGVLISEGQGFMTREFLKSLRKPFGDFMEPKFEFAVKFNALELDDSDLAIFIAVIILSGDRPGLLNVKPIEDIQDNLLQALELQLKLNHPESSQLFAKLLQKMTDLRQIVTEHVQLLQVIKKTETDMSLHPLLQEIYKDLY

Nc1cc(Cl)nc(C(=O)O)c1Cl
inactive: Potency [1] | Potency [2] | outcome [4] | outcome [5] | Potency [6] | max response [8] -3.66% | activity change % (negative = inhibition) [9] 12% | activation [10] 0.121% | activation [11] 1.56% | max response [12] -2.9% | Potency [13] | max response [14] -4.32% | max response [15] 1.25% | Potency [16] | max response [17] 2.09% | outcome [18]
-21.2%: max response [3]
-11.4%: max response [7]

CC(C)c1ccc2cc(C(C)C)ccc2c1
-11.7%: max response [7]
inactive: Potency [1] | Potency [2] | outcome [5] | Potency [6] | activity change % (negative = inhibition) [9] -11% | activation [10] -0.342% | activation [11] 1.48% | max response [12] -0.981% | max response [14] 7.43% | max response [15] -0.947% | Potency [16] | max response [17] 1.57% | outcome [18]

C=C[Si](OCCOC)(OCCOC)OCCOC
-8.04%: max response [7]
inactive: Potency [1] | Potency [2] | outcome [4] | Potency [20] | Potency [6] | max response [8] 2.22% | activation [11] 0.581% | max response [12] -0.929% | Potency [13] | max response [14] 15.4% | max response [15] -9.27% | Potency [16] | max response [17] 1.26% | outcome [18]
25.9%: max response [3]
-7.07%: max response [19]

CCCC/C=C\CCCCCCCCO
inactive: Potency [1] | Potency [2] | outcome [4] | outcome [5] | Potency [20] | Potency [6] | max response [8] -9.15% | activity change % (negative = inhibition) [9] 3.63% | activation [10] -0.809% | activation [11] 0.183% | max response [12] 2.88% | Potency [13] | max response [14] -0.523% | max response [15] -8.96% | Potency [16] | max response [17] 12.2% | outcome [18]
56.8%: max response [3]
-17%: max response [19]
-4.18%: max response [7]

C/C=C/C=C/CCCCCCCO
11.1%: max response [19]
19.3%: max response [3]
inactive: Potency [1] | Potency [2] | outcome [5] | Potency [20] | Potency [6] | max response [8] -19.2% | activity change % (negative = inhibition) [9] -0.935% | activation [10] -0.666% | activation [11] -1.79% | Potency [13] | max response [14] -8.82% | max response [15] -6.91% | Potency [16] | max response [17] -0.307% | outcome [18]
19.5%: max response [7]

CC(C)(C)c1cccc(C(C)(C)C)c1O
-24.3%: max response [3]
inactive: Potency [1] | Potency [2] | outcome [4] | Potency [20] | Potency [6] | max response [8] -0.1% | activity change % (negative = inhibition) [9] 16.3% | activation [10] -0.872% | activation [11] 0.241% | max response [12] -2.21% | Potency [13] | max response [14] -3.7% | max response [15] 0.51% | Potency [16] | max response [17] 0.577% | outcome [18]
-10.7%: max response [7]
-8.93%: max response [19]

CC(C)Cc1c(C(=O)O)c(C(F)F)nc(C(F)(F)F)c1C1=NCCS1
inactive: Potency [1] | Potency [2] | outcome [4] | outcome [5] | Potency [20] | Potency [6] | activity change % (negative = inhibition) [9] -21.3% | activation [10] 1.24% | activation [11] -4.01% | max response [12] -0.845% | Potency [13] | max response [14] 3.82% | max response [15] -5.4% | Potency [16] | max response [17] -2.45%
45.9%: max response [3]
-17.4%: max response [19]
-0.767%: max response [7]

CC(C)C(=O)OCC(C)(C)C(O)C(C)C (centres undefined)
-13.9%: max response [7]
1.76%: max response [3]
6.96%: max response [19]
inactive: Potency [1] | Potency [2] | outcome [4] | outcome [5] | Potency [20] | Potency [6] | max response [8] -10.9% | activity change % (negative = inhibition) [9] -5.03% | activation [10] -1.26% | activation [11] -2.96% | max response [12] -0.497% | Potency [13] | max response [14] -3.28% | max response [15] -9.28% | Potency [16] | max response [17] -1.98% | outcome [18]

Cn1c(=O)[nH]c(=O)n(C2CCCCC2)c1=O
-9.26%: max response [7]
inactive: Potency [1] | Potency [2] | outcome [4] | outcome [5] | Potency [20] | Potency [6] | max response [8] 5.47% | activity change % (negative = inhibition) [9] 4.13% | activation [10] -1.18% | activation [11] -1.1% | max response [12] -0.628% | Potency [13] | max response [14] -9.94% | max response [15] -7.06% | Potency [16] | max response [17] 1.25% | outcome [18]
-3.38%: max response [19]

CCCCOCCOCCOC(=O)CCCCC(=O)OCCOCCOCCCC
22.3%: max response [3]
-1.41%: max response [7]
-9.1%: max response [19]
inactive: Potency [1] | Potency [2] | outcome [4] | outcome [5] | Potency [20] | Potency [6] | max response [8] 5.79% | activity change % (negative = inhibition) [9] -12.6% | activation [11] -0.636% | max response [12] 3.34% | Potency [13] | max response [14] -2.75% | max response [15] -4.73% | Potency [16] | max response [17] -6.4%

NN(c1ccccc1)c1ccccc1
-8.85%: max response [19]
-11.7%: max response [7]
inactive: Potency [1] | Potency [2] | outcome [4] | outcome [5] | Potency [20] | Potency [6] | max response [8] -14.4% | activity change % (negative = inhibition) [9] 4.53% | activation [10] -2.86% | activation [11] 3.15% | Potency [13] | max response [14] -7.4% | max response [15] -10.4% | Potency [16] | max response [17] 1.92%
23.6%: max response [3]

Cl[Si](Cl)(c1ccccc1)c1ccccc1
5.91%: max response [3]
-8.47%: max response [7]
inactive: Potency [1] | Potency [2] | outcome [4] | outcome [5] | Potency [20] | Potency [6] | activation [11] -1.05% | max response [12] 5.98% | Potency [13] | max response [14] -10.9% | max response [15] 1.19% | Potency [16]
-17.4%: max response [19]
